Where “and” joins values, the source holds several entries; their conditions need not be identical. Equal values may be shown once. Some compounds were tested as several samples or in several runs, with calls that do not always agree. Calls of active or inactive are those of the source. How the source made its calls: active means hit-call score of the fitted dose curve at least 0.9, where 1 is the maximum; inactive means score below 0.9.
Tests used:
[1] = read-out: Vascular cell adhesion molecule 1 (VCAM1), VCAM1 (gene 7412); experiment: BSK_4H_VCAM1: BioMAP Diversity Plus: 4H Assay for Vascular cell adhesion molecule 1 (VCAM1) Biomarker Activity (AID 2283033); settings: primary human endothelial cells (HUVEC); actives raise or lower the signal
How it was run: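 HUVEC, 24 h post-dose; VCAM-1 by ELISA. Bidirectional curve fit vs DMSO baseline. Parallel SRB total-protein stain (0.1% SRB after 10% TCA fixation, 560 nm) for cytotoxicity.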

[2] = read-out: Interferon-gamma inducible Protein 10 (IP10), CXCL10 (gene 3627); experiment: BSK_BE3C_IP10: BioMAP Diversity Plus: BE3C Assay for Interferon-gamma inducible Protein 10 (IP10) Biomarker Activity (AID 2283034); settings: primary human bronchial epithelial cells; actives raise or lower the signal
How it was run: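 ELISA readout of IP-10 in BE3C system: primary human bronchial epithelial cells, 24 h post-dosing; bidirectional curve fit vs DMSO baseline.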

[3] = read-out: Plasminogen activator inhibitor-1 (PAI1), SERPINE1 (gene 5054); experiment: BSK_BE3C_PAI1: BioMAP Diversity Plus: BE3C Assay for Plasminogen activator inhibitor-1 (PAI1) Biomarker Activity (AID 2283037); settings: primary human bronchial epithelial cells; actives raise or lower the signal
How it was run: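 ELISA read-out of PAI-1 from human bronchial epithelial primary cells, 24 h post-dosing; bidirectional curve fit vs DMSO baseline, gain or loss of signal scored.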

[4] = read-out: urokinase plasminogen activator (uPA), PLAU (gene 5328); experiment: BSK_BE3C_uPA: BioMAP Diversity Plus: BE3C Assay for urokinase plasminogen activator (uPA) Biomarker Activity (AID 2283038); settings: primary human bronchial epithelial cells; actives raise or lower the signal;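 on outcome: uPA protein level quantified by ELISA in cell cultures; uPA read one day after compound addition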
How it was run: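 Primary human bronchial epithelial cells, uPA measured by ELISA 24 h after dosing. Bidirectional change relative to DMSO; cytotoxicity checked in parallel cultures by sulforhodamine B total-protein staining.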

[5] = read-out: Urokinase-type plasminogen activator receptor (uPAR), PLAUR (gene 5329); experiment: BSK_BE3C_uPAR: BioMAP Diversity Plus: BE3C Assay for Urokinase-type plasminogen activator receptor (uPAR) Biomarker Activity (AID 2283039); settings: primary human bronchial epithelial cells; actives raise or lower the signal;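 further: uPAR protein level measured by ELISA on the cells; cells exposed to compound for one day before measurement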
How it was run: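 ELISA readout of uPAR on human lung primary bronchial epithelial cells, 24 h post-dosing. Bidirectional curve fit relative to DMSO vehicle baseline; gain or loss of signal both scored.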

[6] = read-out: Interleukin-6 (IL6), IL6 (gene 3569); experiment: BSK_CASM3C_IL6: BioMAP Diversity Plus: CASM3C Assay for Interleukin-6 (IL6) Biomarker Activity for (AID 2283040); settings: primary human coronary artery smooth muscle cells; actives raise or lower the signal
[7] = read-out: Tissue plasminogen activator (tPA), PLAT (gene 5327); experiment: BSK_BE3C_tPA: BioMAP Diversity Plus: BE3C Assay for Tissue plasminogen activator (tPA) Biomarker Activity (AID 2283041); settings: primary human bronchial epithelial cells; actives raise or lower the signal;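 on outcome: tPA level quantified by ELISA one day after compound addition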
How it was run: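 ELISA read-out of tPA on human primary bronchial epithelial cells, 24 h post-dosing; bidirectional fit vs DMSO negative control/baseline.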

[8] = read-out: Interleukin-8 (IL8), CXCL8 (gene 3576); experiment: BSK_CASM3C_IL8: BioMAP Diversity Plus: CASM3C Assay for Interleukin-8 (IL8) Biomarker Activity (AID 2283042); settings: primary human coronary artery smooth muscle cells; actives raise or lower the signal;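 further: IL-8 protein level quantified by ELISA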
[9] = read-out: Human Leukocyte Antigen - DR isotype (HLADR), HLA-DRA (gene 3122); experiment: BSK_CASM3C_HLADR: BioMAP Diversity Plus: CASM3C Assay for Human Leukocyte Antigen - DR isotype (HLADR) Biomarker Activity (AID 2283043); settings: primary human coronary artery smooth muscle cells; actives raise or lower the signal;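 further: cell-surface HLA-DR protein level quantified by ELISA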
[10] = read-out: Macrophage colony-stimulating factor (MCSF), CSF1 (gene 1435); experiment: BSK_CASM3C_MCSF: BioMAP Diversity Plus: CASM3C Assay for Macrophage colony-stimulating factor (MCSF) Biomarker Activity (AID 2283044); settings: primary human coronary artery smooth muscle cells; actives raise or lower the signal;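 further: M-CSF protein amount quantified by ELISA after 24 h exposure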
[11] = read-out: Low-density lipoprotein receptor (LDLR), LDLR (gene 3949); experiment: BSK_CASM3C_LDLR: BioMAP Diversity Plus: CASM3C Assay for Low-density lipoprotein receptor (LDLR) Biomarker Activity (AID 2283045); settings: primary human coronary artery smooth muscle cells; actives raise or lower the signal;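 further: LDLR protein level on the cell surface quantified by ELISA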
[12] = read-out: Monocyte Chemoattractant Protein-1 (MCP1), CCL2 (gene 6347); experiment: BSK_CASM3C_MCP1: BioMAP Diversity Plus: CASM3C Assay for Monocyte Chemoattractant Protein-1 (MCP1) Biomarker Activity (AID 2283046); settings: primary human coronary artery smooth muscle cells; actives raise or lower the signal;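 further: MCP-1 level quantified by ELISA 24 h after dosing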
[13] = BSK_CASM3C_Proliferation: Cell Proliferation Assessment in the BioMAP Diversity Plus: CASM3C Assay (AID 2283047); settings: primary human coronary artery smooth muscle cells;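 further: sulforhodamine B total protein stain as relative cell number at 560 nm; sub-confluent cells exposed 48 h before staining; fitted both ways against DMSO so gain or loss of cell number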
[14] = read-out: Monokine induced gamma interferon (MIG), CXCL9 (gene 4283); experiment: BSK_CASM3C_MIG: BioMAP Diversity Plus: CASM3C Assay for Monokine induced gamma interferon (MIG) Biomarker Activity (AID 2283048); settings: primary human coronary artery smooth muscle cells; actives raise or lower the signal;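 further: MIG protein level measured by ELISA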
[15] = read-out: serum amyloid A (SAA), SAA1 (gene 6288); experiment: BSK_CASM3C_SAA: BioMAP Diversity Plus: CASM3C Assay for serum amyloid A (SAA) Biomarker Activity (AID 2283049); settings: primary human coronary artery smooth muscle cells; actives raise or lower the signal;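 further: SAA protein level quantified by ELISA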
[16] = BSK_CASM3C_SRB: Viability Assessment in the BioMAP Diversity Plus: CASM3C Assay (AID 2283050); settings: primary human coronary artery smooth muscle cells;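 further: total protein by SRB staining as cytotoxicity measure in parallel cultures; cells exposed to compound for 24 h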
[17] = read-out: Thrombomodulin, THBD (gene 7056); experiment: BSK_CASM3C_Thrombomodulin: BioMAP Diversity Plus: CASM3C Assay for Thrombomodulin Biomarker Activity (AID 2283051); settings: primary human coronary artery smooth muscle cells; actives raise or lower the signal;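 further: thrombomodulin protein level measured by ELISA 24 h after dosing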
[18] = read-out: Tissue Factor, F3 (gene 2152); experiment: BSK_CASM3C_TissueFactor: BioMAP Diversity Plus: CASM3C Assay for Tissue Factor Biomarker Activity (AID 2283052); settings: primary human coronary artery smooth muscle cells; actives raise or lower the signal;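 further: cell surface tissue factor protein level read by ELISA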
[19] = read-out: Interferon-gamma inducible Protein 10 (IP10), CXCL10 (gene 3627); experiment: BSK_hDFCGF_IP10: BioMAP Diversity Plus: hDFCGF Assay for Interferon-gamma inducible Protein 10 (IP10) Biomarker Activity (AID 2283053); settings: primary human foreskin fibroblasts; actives raise or lower the signal
How it was run: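 ELISA read-out of IP-10 (CXCL10) from primary human skin fibroblasts, 24 h after compound addition. Gain or loss of signal versus DMSO baseline, bidirectional curve fitting.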

[20] = read-out: Urokinase-type plasminogen activator receptor (uPAR), PLAUR (gene 5329); experiment: BSK_CASM3C_uPAR: BioMAP Diversity Plus: CASM3C Assay for Urokinase-type plasminogen activator receptor (uPAR) Biomarker Activity (AID 2283054); settings: primary human coronary artery smooth muscle cells; actives raise or lower the signal;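 further: cell-surface uPAR protein level quantified by ELISA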

## [Cd+2].[Cl-].[Cl-]
[1]
  AC50: 31.6 µM (active) and 27.1 µM (active)
[2]
  AC50: 20 µM (active)
  outcome: inactive
[3]
  AC50: 3.97 µM (active)
  outcome: inactive
[4]
  AC50: 29.9 µM (active)
  outcome: inactive
[5]
  outcome: inactive
[6]
  AC50: 4.02 µM (active) and 2.92 µM (active)
[7]
  AC50: 26 µM (active)
  outcome: inactive
[8]
  outcome: inactive
[9]
  AC50: 9.22 µM (active) and 6.47 µM (active)
[10]
  AC50: 6.22 µM (active) and 3.72 µM (active)
[11]
  AC50: 6.42 µM (active) and 6.31 µM (active)
[12]
  AC50: 7.14 µM (active) and 4.39 µM (active)
[13]
  AC50: 2.7 µM (active) and 2.27 µM (active)
[14]
  AC50: 4.6 µM (active) and 4.58 µM (active)
[15]
  AC50: 3.68 µM (active) and 2.71 µM (active)
[16]
  AC50: 15.4 µM (active) and 15.2 µM (active)
[17]
  outcome: inactive
[18]
  AC50: 5.81 µM (active) and 8.45 µM (active)
[19]
  AC50: 15.9 µM (active) and 13.5 µM (active)
[20]
  AC50: 9.94 µM (active) and 6.24 µM (active)

— PubChem BioAssay (EPA / NIEHS)
